Laboratory results published in PMC5540273 (PLoS ONE, 2017).

What was measured:
Details in all cases: concentration: 1 μM,replicates: in singlicate; n = 1
[1] = system: T1, DCAMKL2
T1 construct: gene DCLK2

[2] = system: T2, DCAMKL3
T2 construct: gene DCLK3

[3] = system: DDR1
[4] = system: DDR2
[5] = system: T3, DLK
T3 construct: gene MAP3K12

[6] = system: T4, DMPK2
T4 construct: gene CDC42BPG

[7] = system: DMPK
[8] = system: T5, DRAK1
T5 construct: gene STK17A

[9] = system: T6, DRAK2
T6 construct: gene STK17B

[10] = system: DYRK1A
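Note: KINOMEscan kinase panel screen.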

SMILES	%Inh [1]	%Inh [2]	%Inh [3]	%Inh [4]	%Inh [5]	%Inh [6]	%Inh [7]	%Inh [8]	%Inh [9]	%Inh [10]
CN(c1ccccc1CNc1nc(Nc2ccc3c(c2)CC(=O)N3)ncc1C(F)(F)F)S(C)(=O)=O	0%	94.8%	12%	0%	19%	0%	25%	96.5%	98.4%	28%
CCNCC(Cc1ccccc1)NC(=O)c1cc(Br)c(-c2ccnc3[nH]ccc23)s1.Cl.Cl (stereo not drawn) [GSK1383280]	0%	40%	8%	18%	11%	90%	23%	0%	0%	37%
Cn1ccc2ncnc(Oc3ccc(NC(=O)Nc4ccnc(C(F)(F)F)c4)c(Cl)c3)c21	0%	0%	100%	99.6%	0%	0%	0%	0%	3%	13%
COc1ccc(Nc2nccc(N3CCC(NC(=O)c4cccc(C#N)c4)C3)n2)cc1 (stereo not drawn) [GSK1379730]	0%	0%	0%	12%	40%	0%	0%	2%	0%	22%
CC(C)c1nc(-c2cccc(NS(=O)(=O)c3ccccc3)c2)c(-c2ccnc(Nc3ccc4c(c3)CN(C)CC4)n2)s1 [GSK1649598]	17%	17%	100%	42%	69%	61%	0%	0%	0%	4%
CCCC(=O)Nc1n[nH]c2ncccc12 [SB-601436]	0%	0%	0%	0%	0%	0%	0%	2%	0%	0%
C[C@@H]1CCN(C(=O)N2CCCC2)C[C@@H]1N(C)c1ncnc2[nH]ccc12	0%	99.8%	8%	0%	8%	0%	72%	23%	38%	0%
Cc1ccc(Nc2ccnc(Nc3ccc4c(c3)CS(=O)(=O)C4)n2)cc1O.Cl [GW579362]	0%	0%	86%	78%	78%	30%	0%	45%	57%	38%
CC(=O)Nc1nc2cnc(Nc3cc(NC(=O)c4cccc(CC(C)(C)C#N)c4)ccc3C)nc2s1	5%	0%	100%	97.2%	26%	2%	0%	0%	0%	0%
Cl.c1ccc(Oc2ccc(Nc3ccnc4cc(-c5ccc(CN6CCNCC6)o5)ccc34)cc2)nc1 [GW567142]	0%	36%	70%	27%	41%	0%	0%	9%	0%	1%
Cl.Nc1n[nH]c2cc(-c3ccccn3)ccc12 [GSK2189892]	0%	0%	16%	0%	4%	0%	0%	37%	0%	10%
Cc1ccn2nc(-c3ccc(F)cc3)c(-c3ccncc3)c2c1.Cl [GW457859]	0%	0%	75%	82%	44%	75%	0%	2%	0%	0%
Cc1ccc(CC(=O)N2CCc3cc(-c4cn(C)c5ncnc(N)c45)ccc32)cc1 [GSK2634758]	0%	0%	61%	44%	21%	68%	15%	0%	0%	0%
O=C(Nc1n[nH]c2cc(-c3ccco3)ccc12)C1CC1 [SB-737447]	1%	0%	0%	0%	0%	0%	0%	27%	0%	16%
O=C(Nc1ccccc1)c1cccc(Oc2ccc3nccn3n2)c1	40%	0%	45%	42%	1%	6%	11%	7%	14%	0%
